Structures are written as SMILES. Screen size: about 1,200 compounds; about 400 (33%) were called active. How the calls were made is not given here. The list is a sample of the results. Entries with a potency or affinity are not part of this list.

The nature of the assay: mammalian cell cytotoxicity, dose response, cytotoxicity control (AID 434958).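 Further: cells exposed to compound for 72 hours before readout.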 The conditions noted are these: cytotoxicity counter-screen; series mostly up to 40 µM. (In general: Counterscreens check selectivity or assay interference.)
With `CSc1ccccc1NC(=O)c1c(Br)cnn1C`, the molecule was called inactive.

For the molecule `C(=N\n1cnnc1)/c1ccc(-c2ccccc2)cc1`, the call was inactive.

With `CCc1ccc(N2C(=O)c3sc4nnc(-c5ccccc5)c(=O)n4c3C2=O)cc1`, the call was inactive. Take `Cn1c(/C=C/c2ccc(Cl)cc2)nc2ccccc2c1=O`: the outcome was inactive. On to `CCOc1ccc2c(c1)c(C(C)=O)c(C)n2-c1ccccc1`, for which the call was inactive. With `CCOC(=O)c1sc(NC(=O)CN2CCN(c3ccc(OC)cc3)CC2)nc1C`, the outcome was inactive. For `O=c1cc(C(F)(F)F)c2sc(N3CCCCC3)nc2[nH]1`, the molecule was called inactive. Take `COc1ccc(NC(=O)CCC2CCCC2)cc1OC`: the call was inactive. In the case of `CCN(CC)C(=O)COc1ccc(-c2nnc(Nc3ccc(OC)c(C(=O)NC)c3)c3ccccc23)cc1`, the outcome was inactive.

In the case of `CCCc1cc(C(=O)Nc2ccc(C(C)=O)cc2)no1`, the result was inactive.

Consider `O=C1c2cccc3c(N4CCCCC4)ccc(c23)C(=O)N1c1ccccn1`, for which the molecule was called inactive.

Regarding `COC(=O)c1ccc(-c2cc(C(=O)O)c3cc4c(cc3n2)OCCO4)cc1`, the molecule was classed as inactive. For `C/C(=N/NC(=O)c1ccccn1)c1ccncc1`, the result was inactive. For the molecule `O=C(NN=C(Cc1ccccc1)Cc1ccccc1)c1ccccc1F`, the outcome was inactive.

As for `C/C(=N\NC(=O)c1csc2ccccc12)c1ccc(O)cc1`, the outcome was inactive. For the molecule `C/C(=N\NC(=O)c1ccncc1)c1c(O)n(-c2ccccc2)c(=O)[nH]c1=O`, the outcome was inactive.

With `S=C(Nc1ccccc1Cl)N1CCCC(c2ccccc2)=N1`, the molecule was classed as inactive. Turning to `CCN(CC)c1ccc(C=N/C(C#N)=C(\N)C#N)cc1`, the result was inactive. For `COc1nc(-c2ccccc2)ccc1-c1noc(-c2cccnc2)n1` the value was “inactive”.

In the case of `CCn1nc(C)c([N+](=O)[O-])c1C(=O)NNC(=O)c1ccccc1Cl`, the molecule was called inactive. With `COc1cccc(-c2ccc(-c3noc(-c4ccccc4F)n3)c(OC)n2)c1`, the outcome was inactive. Turning to `Cc1cc(Br)cc2c(C(=O)NCC3CCCO3)cc(-c3ccccc3)nc12` (configuration not stated), the result was inactive.

Consider `CCCn1c2ccccc2c2nnc(SCC(=O)OCC)nc21`, for which the call was inactive. As for `CC(C)(C)c1cc(Cc2ccccc2)[nH]n1`, the entry is “inactive”; as for `COc1ccc([N+](=O)[O-])cc1NS(=O)(=O)c1ccc(Cl)c(C(=O)Nc2sc3c(c2C#N)CCCCC3)c1`, “inactive”. On to `CCCC(=O)Nc1nc(-c2ccccc2)ns1`, for which the result was inactive. Turning to `Cc1ccc(C)c(S(=O)(=O)N2CCN(CC(=O)NC(C)c3ccccc3)CC2)c1` (configuration not stated), the outcome was inactive.

For `O=c1oc(-c2ccccc2F)nc2scc(-c3ccccc3)c12`, the molecule was classed as inactive. With `Cc1ccc(C2=NN(C(=O)CN3C(=O)c4ccccc4S3(=O)=O)C(c3ccco3)C2)cc1` (configuration not stated), the molecule was classed as inactive. For the molecule `COCCOC(=O)c1c(C)oc2ccc(OCc3cc(C(=O)OC)oc3C)cc12`, the call was inactive. In the case of `Cc1sc2nc(C(C)Nc3ccccc3N3CCOCC3)[nH]c(=O)c2c1C` (configuration not stated), the result was inactive. With `CCCc1cc(NC(=O)COC(=O)c2nccnc2N)n(-c2ccccc2)n1`, the outcome was inactive. For `CC(C)CCN1CC(O)=C(c2nc3ccccc3[nH]2)C1=N`, the call was inactive. As for `O=C(Nc1nc(-c2ccc3c(c2)OCCO3)cs1)c1ccc(S(=O)(=O)N2CCCCC2)cc1`, the molecule was classed as inactive. Consider `O=C(Nc1nnc(-c2ccc3c(c2)OCCO3)o1)C1CCCCC1`, for which the molecule was classed as inactive. Regarding `CCSc1nnc(NC(=O)CSc2nccn2-c2cccc(C)c2)s1`, the outcome was inactive. As for `Cc1c(C(=O)NCCC2=CCCCC2)sc2ncnc(N3CCCCC3C)c12` (configuration not stated), the entry is “inactive”. Take `Cc1cc(C)c(NC(=O)CC(C)(C)C)c(Cl)c1`: the molecule was called inactive. For `COc1ccc(OC)c(NC(=O)CS(=O)(=O)c2ccccc2)c1` the value was “inactive”; for `Cc1cc(C)c2oc(-c3ccc(Cl)c(NC(=O)c4ccc(C#N)cc4F)c3)nc2c1`, “inactive”. With `Cc1ccc(OCC(=O)Nc2ccc(-c3nc4ncccc4o3)cc2)c(C)c1`, the molecule was called inactive. For `CCc1ccc(NC(=S)Nc2ccc3cn[nH]c3c2)cc1` the value was “inactive”. For `O=C(COC(=O)c1ccc(Cl)cc1[N+](=O)[O-])NNC(=O)c1cccs1`, the molecule was called inactive. For `NC(=S)N/N=C/c1ccc([N+](=O)[O-])cc1` the value was “inactive”. As to `NNC(=S)NC1CC2CC1C1C=CCC21` (configuration not stated), the result was inactive.

Turning to `CCc1nc2scc(-c3cccs3)c2c(=O)o1`, the result was inactive. Consider `Cc1c(-c2ccncc2)oc2ccc(Br)cc2c1=O`, for which the outcome was inactive. Regarding `Cc1ccc2c(Cl)cc(Cl)c(OCc3c(C)noc3C)c2n1`, the result was inactive. As to `O=C(N/N=C/c1ccc(OC(=O)c2ccc3c(c2)OCO3)cc1)c1cncc(Br)c1`, the outcome was inactive. As for `Cc1ccc(/C=N\NC(=O)c2csnn2)cc1`, the entry is “inactive”.

For the molecule `Cc1cccc(C)c1NC(=O)C1CC2CCC1C2` (configuration not stated), the molecule was classed as inactive. `COC(=O)c1c(NC(=O)c2ccc(C)cc2)csc1C`: the call was inactive.

On to `Cc1ccc(C)c(N2CCN(CC3CC=CCC3)CC2)c1` (configuration not stated), for which the molecule was called inactive.

`Cc1cc(Br)ccc1NC(=O)c1ccccc1-c1ccccc1`: the molecule was classed as inactive.

With `O=C(COC(=O)C1CC1)NCc1ccccc1Cl`, the call was inactive.

Take `Cc1ccc(C2=N/C(=C\c3cccc(F)c3)C(=O)O2)cc1`: the result was inactive. For `COC(=O)c1sc(-c2ccc(C(C)(C)C)cc2)cc1NC(=O)CCC(=O)O`, the result was inactive. For `O=C(COc1ccc(Cl)cc1)OCC(=O)N1CCCCCC1` the value was “inactive”; for `Cc1ccc(C)c(-n2c(-c3ccco3)n[nH]c2=S)c1`, “inactive”. As to `O=C(NN1C(=O)c2cc(Br)ccc2NC1c1ccccc1Cl)c1ccncc1` (configuration not stated), the outcome was inactive. Regarding `COc1ccc2cc(C3=CCCCC3)ncc2c1`, the outcome was inactive.

As for `CCOc1ccc(-c2nnc(-c3ccc(OC)cc3)o2)cc1`, the outcome was inactive.

With `COc1cccc(/C=C/c2[nH]c(=O)[nH]c(=O)c2[N+](=O)[O-])c1O`, the call was inactive.

Regarding `COc1ccc(-c2cc(C(N)=O)nc(N3CCCCCC3)n2)cc1`, the molecule was called inactive. On to `O=c1oc(-c2ccco2)nc2sc3c(c12)CCCCC3`, for which the molecule was called inactive. As to `CC(C(=O)Nc1sc2c(c1C(=O)NCc1ccco1)CCCC2)N1C(=O)c2ccccc2C1=O` (configuration not stated), the result was inactive. In the case of `O=C(Cn1cnc2sc3c(c2c1=O)CCCC3)NCC(=O)Nc1ccccc1F`, the molecule was classed as inactive. For the molecule `O=c1oc(-c2cccs2)nc2sc3c(c12)CCCC3`, the result was inactive. Take `N#Cc1cc2c(nc1SCC(=O)Nc1sc3c(c1C#N)CCC3)CCCC2`: the outcome was inactive.

In the case of `COc1ccccc1C(=O)Nc1sc2c(c1C(=O)NCc1ccco1)CCCC2`, the molecule was called inactive. As for `CCOc1nnnc2c1sc1nc(N3CCOCC3)c3c(c12)CCCC3`, the entry is “inactive”; as for `Fc1ccc(C2Nc3cccc4cccc(c34)N2)cc1`, “inactive”.

The values above are taken from PubChem BioAssay AID434958 (Southern Research Specialized Biocontainment Screening …, 2010).
